Measurements taken from PubChem BioAssay (NCI).
This is part of a sample that, as a whole, favours compounds with a hit. Of some 79,000 tested, about 15% had one in any assay. Calls of active or inactive are those of the source. Cut-off read from the data, not from the text of the source: active = growth inhibition above about 70%; inactive = the rest.

Assays:
[1] = NCI Yeast Anticancer Drug Screen. Data for the rad52 strain (AID 147);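 note: 0% = growth of vehicle-treated control cultures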; details: S. cerevisiae rad52 mutant growth inhibition, stronger effect = higher value
Method in brief: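 Read-out: growth inhibition versus vehicle-treated controls. Cells were a DNA repair-deficient yeast strain treated with compounds.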

[2] = NCI Yeast Anticancer Drug Screen. Data for the wt1 strain (AID 149);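 note: 0% = growth of vehicle-treated wt1 cultures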; details: S. cerevisiae wt1 strain (SPY 50644) growth inhibition, stronger effect = higher value
Method in brief: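 wt1 strain grown with compound or vehicle; inhibition taken from the growth difference.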

[3] = NCI Yeast Anticancer Drug Screen. Data for the rad50EPP+ strain (AID 151);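 note: 0% = growth of vehicle-treated control cultures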; details: S. cerevisiae rad50 mutant strain, stronger effect = higher value
Method in brief: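 Growth inhibition read against vehicle controls in rad50EPP+ yeast, a strain altered in DNA damage repair, after compound exposure.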

[4] = NCI Yeast Anticancer Drug Screen. Data for the mgt1 strain (AID 153); details: S. cerevisiae mgt1 mutant growth inhibition, stronger effect = higher value
Method in brief: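 mgt1 yeast grown with test compound; read-out is growth inhibition versus vehicle-treated cultures.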

[5] = NCI Yeast Anticancer Drug Screen. Data for the rad50 strain (AID 155);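 note: 0% = growth of vehicle-only cultures of the same strain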; details: S. cerevisiae rad50 strain growth inhibition, stronger effect = higher value
Method in brief: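 DNA repair mutant yeast, compound exposure, growth read-out; inhibition is taken relative to vehicle.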

[6] = NCI Yeast Anticancer Drug Screen. Data for the mec2-1 strain (AID 157); details: S. cerevisiae mec2-1 strain, stronger effect = higher value
Method in brief: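 Yeast mec2-1 mutant treated with compound. Readout: growth inhibition vs vehicle controls.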

[7] = NCI Yeast Anticancer Drug Screen. Data for the rad14 strain (AID 159);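 note: 0% = growth of vehicle-treated control cultures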; details: S. cerevisiae rad14 strain growth inhibition, stronger effect = higher value
Method in brief: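 DNA repair-defective yeast, compound-exposed; % growth inhibition derived by comparison with vehicle-treated controls.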

[8] = NCI Yeast Anticancer Drug Screen. Data for the sgs1 mgt1 strain (AID 161);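 note: 0% = growth of cultures given vehicle only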; details: S. cerevisiae sgs1 mgt1 strain, stronger effect = higher value
Method in brief: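 Inhibition of yeast growth, normalised to vehicle-treated controls, is reported for a strain bearing genetic alterations in DNA damage repair.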

[9] = NCI Yeast Anticancer Drug Screen. Data for the CLN2oe strain (AID 163);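 note: 0% = growth of vehicle-only control cultures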; details: S. cerevisiae CLN2oe strain, stronger effect = higher value
Method in brief: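 Read-out: yeast growth inhibition, expressed relative to vehicle-only controls. The strain bears an engineered cell-cycle alteration.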

[10] = NCI Yeast Anticancer Drug Screen. Data for the cln2 rad14 strain (AID 165);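 note: 0% = growth equal to vehicle treated cultures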; details: S. cerevisiae cln2 rad14 strain, stronger effect = higher value
Method in brief: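 cln2 rad14 yeast strain; compound exposure; growth inhibition read vs vehicle controls.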

[11] = NCI Yeast Anticancer Drug Screen. Data for the bub3 strain (AID 167); details: S. cerevisiae bub3 mutant strain, stronger effect = higher value
Method in brief: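 In this screen, a yeast mutant lacking normal mitotic checkpoint function is challenged with compound. Relative growth versus vehicle gives the inhibition value.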

[12] = NCI Yeast Anticancer Drug Screen. Data for the wt2 strain (AID 169);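 note: 0% = growth of vehicle-treated yeast cultures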; details: S. cerevisiae wt2 strain growth inhibition, stronger effect = higher value
Method in brief: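 Read-out: growth inhibition versus vehicle-treated control cultures after compound exposure of the yeast strain.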

[13] = NCI Yeast Anticancer Drug Screen. Data for the mlh1 strain (AID 171);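 note: 0% = growth of vehicle-treated control cultures of the same strain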; details: S. cerevisiae mlh1 strain growth inhibition, stronger effect = higher value
Method in brief: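 Read-out: growth inhibition versus vehicle controls. Strain: engineered yeast with a defined DNA repair or cell cycle defect, compound-treated.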

[14] = NCI Yeast Anticancer Drug Screen. Data for the sgs1 strain (AID 173);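 note: 0% = growth of vehicle-only control cultures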; details: S. cerevisiae sgs1 mutant, stronger effect = higher value
Method in brief: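 Read-out: yeast growth inhibition relative to vehicle controls, following compound exposure of a strain with a defined DNA repair/cell cycle alteration.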

[15] = NCI Yeast Anticancer Drug Screen. Data for the mlh1 rad18 strain (AID 175); details: S. cerevisiae mlh1 rad18 strain growth inhibition, stronger effect = higher value
Method in brief: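 Yeast w/ defined DNA-repair lesions; compound exposure; growth vs vehicle controls → % inhibition.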

[16] = NCI Yeast Anticancer Drug Screen. Data for the rad18 strain (AID 177); details: S. cerevisiae rad18 mutant growth inhibition, stronger effect = higher value
Method in brief: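 Readout: growth inhibition vs vehicle controls. Cells: genetically altered yeast strain, DNA repair defect.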

[17] = at 5.0 µM (retest, dose inferred, filed as 0.5)
[18] = at 50.0 µM (retest, dose inferred, filed as 5.0)

Measured: growth inhibition

Clc1ccc(/C(=C\c2ccccc2)Cn2ccnc2)cc1
active: [1]; at 33.0 µM 86% | [1]; at 100.0 µM 76% | [3]; at 11.0 µM 92% | [3]; at 33.0 µM 95% | [3]; at 100.0 µM 96% | [4]; at 33.0 µM 71% | [4]; at 100.0 µM 87% | [5]; at 33.0 µM 84% | [5]; [18] 92% | [5]; at 50.0 µM 79% | [5]; at 100.0 µM 85% | [6]; [18] 88% | [6]; at 50.0 µM 82.3% | [7]; at 33.0 µM 81% | [7]; at 100.0 µM 80% | [8]; [18] 95% | [8]; at 50.0 µM 79.7% | [9]; at 33.0 µM 75% | [9]; at 100.0 µM 74% | [10]; [18] 92% | [10]; at 50.0 µM 73.2% | [11]; at 33.0 µM 72% | [11]; [18] 97% | [11]; at 50.0 µM 88.2% | [11]; at 100.0 µM 89% | [12]; at 100.0 µM 77% | [13]; at 100.0 µM 74% | [14]; at 33.0 µM 90% | [14]; at 100.0 µM 83% | [15]; [18] 94% | [15]; at 50.0 µM 78.6% | [16]; at 11.0 µM 81% | [16]; at 33.0 µM 93% | [16]; at 100.0 µM 92%
inactive: [1]; at 1.2 µM 18% | [1]; at 3.7 µM 34% | [1]; at 11.0 µM 53% | [2]; at 1.2 µM 9% | [2]; at 3.7 µM 12% | [2]; at 11.0 µM 28% | [2]; at 33.0 µM 20% | [2]; at 100.0 µM 39% | [3]; at 1.2 µM 26% | [3]; at 3.7 µM 54% | [4]; at 1.2 µM 14% | [4]; at 3.7 µM 22% | [4]; at 11.0 µM 60% | [5]; at 1.2 µM 22% | [5]; at 3.7 µM 34% | [5]; [17] 52% | [5]; at 11.0 µM 54% | [6]; at 1.2 µM 11% | [6]; at 3.7 µM 21% | [6]; [17] -14% | [6]; at 11.0 µM 37% | [6]; at 33.0 µM 54% | [6]; at 100.0 µM 67% | [7]; at 1.2 µM 38% | [7]; at 3.7 µM 51% | [7]; at 11.0 µM 68% | [8]; [17] 30% | [9]; at 1.2 µM 11% | [9]; at 3.7 µM 21% | [9]; at 11.0 µM 48% | [10]; [17] 26% | [11]; at 1.2 µM 10% | [11]; at 3.7 µM 32% | [11]; [17] 51% | [11]; at 11.0 µM 44% | [12]; at 1.2 µM 20% | [12]; at 3.7 µM 29% | [12]; at 11.0 µM 46% | [12]; at 33.0 µM 54% | [13]; at 1.2 µM 5% | [13]; at 3.7 µM 19% | [13]; at 11.0 µM 39% | [13]; at 33.0 µM 51% | [14]; at 1.2 µM 44% | [14]; at 3.7 µM 54% | [14]; at 11.0 µM 69% | [15]; [17] 42% | [16]; at 1.2 µM 46% | [16]; at 3.7 µM 64%

Nc1cc(Cl)ccc1Nc1ccccc1
active: [2]; at 100.0 µM 94% | [4]; at 100.0 µM 85% | [5]; [18] 99% | [5]; at 50.0 µM 79.2% | [5]; at 100.0 µM 93% | [6]; [18] 99% | [6]; at 50.0 µM 79.8% | [6]; at 100.0 µM 92% | [7]; at 100.0 µM 87% | [8]; [18] 91% | [8]; at 50.0 µM 83.5% | [9]; at 100.0 µM 84% | [10]; [18] 95% | [11]; [18] 92% | [11]; at 50.0 µM 84% | [11]; at 100.0 µM 93% | [12]; at 100.0 µM 95% | [13]; at 100.0 µM 79% | [14]; at 100.0 µM 89% | [15]; [18] 99% | [15]; at 50.0 µM 84% | [16]; at 100.0 µM 85%
inactive: [1]; at 1.2 µM -25% | [1]; at 3.7 µM -22% | [1]; at 11.0 µM -27% | [1]; at 33.0 µM -18% | [1]; at 100.0 µM 68% | [2]; at 1.2 µM -31% | [2]; at 3.7 µM -26% | [2]; at 11.0 µM -25% | [2]; at 33.0 µM -17% | [3]; at 1.2 µM -58% | [3]; at 3.7 µM -21% | [3]; at 11.0 µM -19% | [3]; at 33.0 µM 28% | [3]; at 100.0 µM 69% | [4]; at 1.2 µM -25% | [4]; at 3.7 µM -15% | [4]; at 11.0 µM -10% | [4]; at 33.0 µM -1% | [5]; at 1.2 µM -21% | [5]; at 3.7 µM -15% | [5]; [17] 60% | [5]; at 11.0 µM -8% | [5]; at 33.0 µM 16% | [6]; at 1.2 µM -42% | [6]; at 3.7 µM -6% | [6]; [17] 65% | [6]; at 11.0 µM -49% | [6]; at 33.0 µM -33% | [7]; at 1.2 µM -7% | [7]; at 3.7 µM -13% | [7]; at 11.0 µM -14% | [7]; at 33.0 µM 1% | [8]; [17] 9% | [9]; at 1.2 µM 5% | [9]; at 3.7 µM 3% | [9]; at 11.0 µM -1% | [9]; at 33.0 µM 3% | [10]; [17] 24% | [10]; at 50.0 µM 61.1% | [11]; at 1.2 µM -21% | [11]; at 3.7 µM -16% | [11]; [17] 20% | [11]; at 11.0 µM -24% | [11]; at 33.0 µM -8% | [12]; at 1.2 µM -15% | [12]; at 3.7 µM -15% | [12]; at 11.0 µM -22% | [12]; at 33.0 µM 5% | [13]; at 1.2 µM -85% | [13]; at 3.7 µM -70% | [13]; at 11.0 µM -31% | [13]; at 33.0 µM -25% | [14]; at 1.2 µM -53% | [14]; at 3.7 µM -36% | [14]; at 11.0 µM -35% | [14]; at 33.0 µM 4% | [15]; [17] 62% | [16]; at 1.2 µM -15% | [16]; at 3.7 µM -39% | [16]; at 11.0 µM -24% | [16]; at 33.0 µM -15%
